{
  "source": "PubChem BioAssay (EPA / NIEHS)",
  "note": "Records with an inconclusive call do not appear. The source made the active and inactive calls. Rule for the calls: active = hit-call score of the fitted dose curve at least 0.9, where 1 is the maximum; inconclusive = response in the unintended direction; inactive = score below 0.9.",
  "data": [
    {"target": "human CYP2A6, CYP2A6 (gene 1548) (UniProt P11509)", "sequence (P11509 whole entry, looked up)": "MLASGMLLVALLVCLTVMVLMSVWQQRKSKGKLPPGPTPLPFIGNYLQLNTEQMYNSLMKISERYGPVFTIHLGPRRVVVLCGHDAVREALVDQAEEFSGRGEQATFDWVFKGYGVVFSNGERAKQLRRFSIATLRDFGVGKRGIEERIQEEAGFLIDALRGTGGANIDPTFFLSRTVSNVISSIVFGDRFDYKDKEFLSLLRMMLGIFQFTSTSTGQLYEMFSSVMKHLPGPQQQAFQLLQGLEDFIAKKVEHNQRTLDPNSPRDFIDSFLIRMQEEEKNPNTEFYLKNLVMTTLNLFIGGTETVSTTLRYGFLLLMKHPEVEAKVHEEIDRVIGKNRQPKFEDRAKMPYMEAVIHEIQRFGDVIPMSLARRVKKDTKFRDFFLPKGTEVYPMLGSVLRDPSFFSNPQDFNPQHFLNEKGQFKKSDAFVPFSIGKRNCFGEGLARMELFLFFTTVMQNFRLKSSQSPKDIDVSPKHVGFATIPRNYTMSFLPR", "experiment": "NVS_ADME_hCYP2A6: NovaScreen (NVS) CYP450-related Enzyme Activity (ADME) Assay for human CYP2A6 (AID 2283099)", "procedure": "NVS_ADME_hCYP2A6 is a biochemical, single-readout assay that uses extracted gene-proteins from insect cells in a cell-free assay. Measurements were taken 0.5 hour after chemical dosing in a 96-well plate.NVS_ADME_hCYP2A6 is one of one assay component(s) measured or calculated from the NVS_ADME_hCYP2A6 assay. It is designed to make measurements of enzyme activity, a form of enzyme reporter, as detected with fluorescence intensity signals by Fluorescence technology.Data from the assay component NVS_ADME_hCYP2A6 was analyzed into 1 assay endpoint. This assay endpoint, NVS_ADME_hCYP2A6, was analyzed in the positive analysis fitting direction relative to Acetonitrile as the negative control and baseline of activity. Using a type of enzyme reporter, loss-of-signal activity can be used to understand changes in the enzymatic activity as they relate to the gene CYP2A6. Furthermore, this assay endpoint can be referred to as a primary readout, because this assay has produced multiple assay endpoints where this one serves a enzymatic activity function. To generalize the intended target to other relatable targets, this assay endpoint is annotated to the cyp intended target family, where the subfamily is xenobiotic metabolism.\nBinding assays used specific radioligands (tritiated, iodinated) with non-radioactive competitive displacement ligands in agonist or antagonist protocols (as indicated) and various reference compounds and inhibitors to titrate specific binding to receptors and transporters. Most enzyme assays (CYPs, kinases, phosphatases, proteases, HDACs) used recombinant protein and specific substrates (fluorescence mostly, some colorimetric and radioactive) and inhibitors, followed by a biochemical separation of substrate and product. All assays for the biochemical HTS were initially run in duplicate at a single concentration (10 uM for CYP450 assays and 25 uM for all others). Assay-chemical combinations meeting a pre-defined threshold (e.g., 30% inhibition and other criteria defined below) were then run in singleton concentration-response format with maximum concentration of 20 uM for CYPs and 50 uM for all others. Each assay was run with positive and negative controls, and concurrent controls on every plate. The follow-up (secondary) screen tested active chemical-pairs in concentration series, as well as a few additional assays not tested in the primary screen, some selected negative inactives, and several cases re-run in the concentration series for confirmatory purposes.", "values": [
      {"smiles": "C[N+](C)(C)CC1CO1", "note": "(configuration not stated)", "outcome": "inactive"},
      {"smiles": "[Cl-].[Cl-].[Hg+2]", "AC50": "14.8 µM (active)"},
      {"smiles": "Clc1ccccc1Cl", "outcome": "inactive"},
      {"smiles": "Nc1ccc(N=Nc2ccccc2)cc1", "outcome": "inactive"},
      {"smiles": "Nc1ccc([N+](=O)[O-])cc1", "AC50": "8.46 µM (active)"},
      {"smiles": "O=C(N[C@H](c1ccccc1)[C@@H]1CN2CCC1CC2)c1c(Cl)ccc(C(F)(F)F)c1Cl", "outcome": "inactive"},
      {"smiles": "CC(C)(OOC(C)(C)c1ccccc1)c1ccccc1", "outcome": "inactive"},
      {"smiles": "Cc1cc(N=Nc2ccccc2C)ccc1N", "outcome": "inactive"},
      {"smiles": "CCOC(=O)[C@]1(c2ccccc2)Oc2ccccc2[C@@H]1N", "outcome": "inactive"},
      {"smiles": "CCCCCCCCn1sccc1=O", "AC50": "4.74 µM (active)"},
      {"smiles": "O=[N+]([O-])C(Br)(CO)CO", "outcome": "inactive"},
      {"smiles": "Cc1cccc(N)c1N", "outcome": "inactive"}
    ]}
  ]
}
